According to PubChem BioAssay (EPA / NIEHS):
Records with an inconclusive call do not appear. Activity calls are given as the source filed them. The calls were made as follows, unless noted: active = hit-call score of the fitted dose curve at least 0.9, where 1 is the maximum; inconclusive = response in the unintended direction; inactive = score below 0.9.

Experiments:
[1] = TOX21_p53_BLA_p5_viability: Viability Assessment in the Tox21 HCT-116 p53 Agonism Beta-lactamase Assay, Phase 5 (AID 2283600)
Method in brief: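 Cells were plated at 4000/well, rested 5 h at 37C, then given compounds in DMSO (217-fold dilution) for 16 h at 37C, 5% CO2. Following the CCF4-AM beta-lactamase read, CellTiter-Glo was added and luminescence was read after 30 min at room temperature.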

[2] = molecular target: Cellular tumor antigen p53 (Homo sapiens) (UniProt P04637); assay: TOX21_p53_BLA_p5_ratio: Tox21 HCT-116 p53 Agonism Beta-lactamase Assay, Ratio, Phase 5 (AID 2283599)
Chain of Cellular tumor antigen p53 (Homo sapiens) (P04637 whole entry, looked up): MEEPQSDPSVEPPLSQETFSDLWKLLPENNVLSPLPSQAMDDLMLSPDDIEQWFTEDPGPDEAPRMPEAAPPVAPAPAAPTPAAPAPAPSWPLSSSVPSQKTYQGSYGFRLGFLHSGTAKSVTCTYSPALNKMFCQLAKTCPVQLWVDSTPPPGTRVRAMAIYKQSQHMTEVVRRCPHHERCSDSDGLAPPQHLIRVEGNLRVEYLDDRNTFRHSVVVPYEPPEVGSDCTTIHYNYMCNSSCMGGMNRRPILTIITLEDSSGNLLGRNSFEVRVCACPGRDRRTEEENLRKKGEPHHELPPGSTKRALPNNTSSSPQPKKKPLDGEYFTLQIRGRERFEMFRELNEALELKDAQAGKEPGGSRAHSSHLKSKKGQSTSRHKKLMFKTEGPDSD
Method in brief: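 Beta-lactamase reporter ratio (blue 460 nm over green 530 nm, 405 nm excitation) after 2 h CCF4-AM loading, in HCT-116 cells exposed 16 h at 37 C to compounds pinned at 217-fold dilution. Increases relative to DMSO baseline scored.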

[3] = molecular target: Cellular tumor antigen p53 (Homo sapiens) (UniProt P04637); assay: TOX21_p53_BLA_p4_ratio: Tox21 HCT-116 p53 Agonism Beta-lactamase Assay, Ratio, Phase 4 (AID 2283601)
Method in brief: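 Signal is the blue/green (460nm/530nm) ratio of cleaved versus uncleaved CCF4-AM substrate, read after 2 h substrate loading. Cells were HCT116 carrying the p53-responsive beta-lactamase reporter, dosed 16 h at 37C, 5% CO2; CellTiter-Glo measured in parallel.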

[4] = CCTE_Harrill_HTTr_Viability_MCF7: CCTE's 6-hour Cell Viability Assessment for the High-Throughput Transcriptomics (HTTr) Platform, in MCF-7 cells cultured in DMEM + 10% fetal bovine serum, Harrill Lab (AID 2284010; active = hit-call score of the fitted dose curve at least 0.9, where 1 is the maximum; inactive = score below 0.9)
Method in brief: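 MCF-7 cells in DMEM + 10% FBS, 384-well, exposed 6 h to an eight-point dilution series. Membrane integrity scored by high-content imaging of propidium iodide exclusion; bidirectional fit versus DMSO.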

[5] = CCTE_Harrill_HTTr_Apoptosis_MCF7: CCTE's 6-hour Apoptosis Assessment for the High-Throughput Transcriptomics (HTTr) Platform, in MCF-7 cells cultured in DMEM + 10% fetal bovine serum, Harrill Lab (AID 2284011; active = hit-call score of the fitted dose curve at least 0.9, where 1 is the maximum; inactive = score below 0.9)
Method in brief: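 MCF-7 cells in DMEM + 10% fetal bovine serum were exposed to chemicals for 6 hours over an eight-point dilution series. Caspase-3/7 activation was imaged by high content imaging with CellEvent Caspase 3/7 Green; bidirectional fitting used DMSO as baseline.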

[6] = CCTE_Harrill_HTTr_CellCount_MCF7: CCTE's Cell Proliferation Assessment for the High-Throughput Transcriptomics (HTTr) Platform, Harrill Lab (AID 2284012);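 also: cells exposed to compound for six hours; intended direction is loss of nuclei count meaning fewer cells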
Method in brief: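 MCF7 cells exposed 6 hours to an eight-point dilution series; Hoechst-stained nuclei counted by high-content imaging. Bidirectional curve fitting against DMSO baseline.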

[7] = TOX21_p53_BLA_p4_viability: Viability Assessment in the Tox21 HCT-116 p53 Agonism Beta-lactamase Assay, Phase 4 (AID 2283597);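 also: hits lower the luminescence signal meaning cytotoxicity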
Method in brief: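 HCT116 p53-bla cells (4000/well) rested 5 h at 37C, then received compounds in DMSO (217-fold dilution) for 16 h at 37C, 5% CO2. CellTiter-Glo was added after the CCF4-AM read, and luminescence was read after 30 min at room temperature.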

For CCN(CC)CCn1c(=O)c(Cc2ccc(OC)cc2)nc2ccccc21, the outcome [1] was “inactive”.

In the case of CCCCC(=O)N(Cc1ccc(-c2ccccc2-c2nn[nH]n2)cc1)[C@@H](C(=O)O)C(C)C, the outcome [2] is reported as “inactive”.

For Nc1ccccc1S(=O)(=O)O, the outcome [1] was “inactive” and the outcome [3] was “inactive”.

With [K+] the outcome [2] was “inactive”, the outcome [3] was “inactive” and the outcome [4] was “inactive”. The outcome [5] was “inactive” and the outcome [6] was “inactive”.

In the case of CC(C)=CCC[C@@](C)(O)[C@H]1CC=C(C)CC1, the outcome [2] is reported as “inactive”.

In the case of CN1CCC[C@@H]1Cc1c[nH]c2ccc(CCS(=O)(=O)c3ccccc3)cc12, the outcome [2] is reported as “inactive”.

In the case of Cc1ccnc(NS(=O)(=O)c2ccc(N)cc2)n1, the outcome [2] is reported as “inactive”, the outcome [1] is reported as “inactive” and the outcome [3] is reported as “inactive”.

With CCCN(CC)C(CC)C(=O)Nc1c(C)cccc1C (stereo unspecified) the outcome [1] was “inactive”.

With CCO/C([O-])=N/c1c[n+](N2CCOCC2)no1 the outcome [2] was “inactive” and the outcome [1] was “inactive”.

With CC(C)N(C)C the outcome [1] was “inactive”.

With CN[C@H]1CCc2cc(OC)c(OC)c(OC)c2-c2ccc(OC)c(=O)cc21 the outcome [2] was “inactive” and the outcome [3] was “inactive”.

In the case of CNCCC(Oc1ccccc1OC)c1ccccc1 (stereo unspecified), the outcome [1] is reported as “inactive” and the outcome [3] is reported as “inactive”.

With CCN(CC)CC(=O)Nc1c(C)cccc1C the outcome [2] was “inactive” and the outcome [3] was “inactive”.

For CCCCCCCCCCCc1ccccc1, the outcome [7] was “inactive” and the outcome [3] was “inactive”.

In the case of Cc1ccc(C)c(N)c1, the outcome [1] is reported as “inactive”.

In the case of Cc1ccc(C)cc1, the outcome [1] is reported as “inactive”.

In the case of Nc1ccc(C(=O)NCC(=O)O)cc1, the outcome [2] is reported as “inactive”, the outcome [1] is reported as “inactive” and the outcome [3] is reported as “inactive”.

For CCCCCCOC(=O)c1cccnc1, the outcome [2] was “inactive”, the outcome [1] was “inactive” and the outcome [3] was “inactive”.

With Cc1ccc(CO)cc1 the outcome [2] was “inactive”, the outcome [1] was “inactive” and the outcome [3] was “inactive”.

For Nc1ccc(S(=O)(=O)Nc2ccccc2)cc1, the outcome [2] was “inactive” and the outcome [3] was “inactive”.

For CO[C@@]1(NC(=O)C(C(=O)O)c2ccc(O)cc2)C(=O)N2C(C(=O)O)=C(CSc3nnnn3C)CO[C@@H]21 (stereo partly specified), the outcome [2] was “inactive”, the outcome [1] was “inactive” and the outcome [3] was “inactive”.

With NC[C@H]1O[C@H](O[C@H]2[C@H](O)[C@@H](O[C@H]3O[C@H](CO)[C@@H](O)[C@H](N)[C@H]3O)[C@H](N)C[C@@H]2N)[C@H](N)[C@@H](O)[C@@H]1O the outcome [2] was “inactive”.

With Cn1nnnc1SCC1=C(C(=O)O)N2C(=O)[C@@H](NC(=O)[C@H](OC=O)c3ccccc3)[C@H]2SC1 the outcome [1] was “inactive”.

In the case of CC(C)CCOC(=O)C=Cc1ccccc1, the outcome [2] is reported as “inactive” and the outcome [1] is reported as “inactive”.

For c1cnc2cc3c(cc2n1)[C@@H]1CNC[C@H]3C1, the outcome [2] was “inactive” and the outcome [3] was “inactive”.

In the case of CN(C)CCC=C1c2ccccc2C(C)(C)c2ccccc21, the outcome [2] is reported as “inactive”.

With CCCCc1cc2ccccc2c(OCCN(C)C)n1 the outcome [1] was “inactive” and the outcome [3] was “inactive”.

For CO[C@@]1(NC(=O)CSC[C@@H](N)C(=O)O)C(=O)N2C(C(=O)O)=C(CSc3nnnn3C)CS[C@@H]21, the outcome [1] was “inactive”.

For Nc1ccc(S(=O)(=O)NC(=O)c2ccccc2)cc1, the outcome [2] was “inactive” and the outcome [3] was “inactive”.

In the case of Cn1c(N)nc2nc[nH]c2c1=O, the outcome [1] is reported as “inactive”.

For C=CC(C)(O)CCCC(C)CCCC(C)CCCC(C)C (stereo unspecified), the outcome [1] was “inactive”.
